# Data taken from PubChem BioAssay (NCATS).
# Inconclusive results are not listed. A number with no mark means an inactive call. Activity calls are given as the source filed them. The call rests on the fitted dose curve; in most records, active means well fitted inhibition curve with a large enough effect; inconclusive means small, poorly fitted or top-dose-only effect; inactive means no such curve, though single readings can be large or run the other way.
# Biological target: Rap guanine nucleotide exchange factor 3 (Homo sapiens) (UniProt O95398)
# Sequence (O95398 whole entry, looked up): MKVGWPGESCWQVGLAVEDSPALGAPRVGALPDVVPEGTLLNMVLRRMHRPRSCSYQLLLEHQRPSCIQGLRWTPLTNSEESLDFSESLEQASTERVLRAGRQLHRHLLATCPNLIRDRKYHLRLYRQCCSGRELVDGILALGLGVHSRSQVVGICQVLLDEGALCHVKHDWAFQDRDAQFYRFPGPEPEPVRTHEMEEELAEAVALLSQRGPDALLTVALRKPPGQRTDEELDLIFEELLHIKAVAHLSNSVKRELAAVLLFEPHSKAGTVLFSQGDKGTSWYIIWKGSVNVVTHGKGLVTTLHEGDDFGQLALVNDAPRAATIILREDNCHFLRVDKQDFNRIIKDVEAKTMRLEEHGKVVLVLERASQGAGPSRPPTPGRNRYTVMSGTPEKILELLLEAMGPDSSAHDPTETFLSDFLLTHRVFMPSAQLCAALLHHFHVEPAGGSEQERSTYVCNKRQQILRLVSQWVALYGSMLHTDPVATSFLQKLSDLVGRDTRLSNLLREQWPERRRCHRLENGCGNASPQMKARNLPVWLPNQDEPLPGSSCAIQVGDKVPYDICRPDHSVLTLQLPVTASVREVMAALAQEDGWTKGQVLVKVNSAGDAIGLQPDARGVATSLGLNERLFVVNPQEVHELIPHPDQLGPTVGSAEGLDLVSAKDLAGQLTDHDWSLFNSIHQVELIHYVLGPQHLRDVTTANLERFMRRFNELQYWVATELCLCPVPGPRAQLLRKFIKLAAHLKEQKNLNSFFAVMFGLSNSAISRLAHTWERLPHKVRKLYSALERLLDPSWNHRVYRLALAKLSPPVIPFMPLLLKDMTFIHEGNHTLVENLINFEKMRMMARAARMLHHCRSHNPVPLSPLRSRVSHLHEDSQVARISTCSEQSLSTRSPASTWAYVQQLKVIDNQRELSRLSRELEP
# Experiment: Confirmatory qHTS for antagonist of cAMP-regulated guanine nucleotide exchange factor 3 (EPAC1) (AID 1645880); further: nearly all actives have a fitted effect of over 55% in size
# Settings: EPAC1 Rap1B-BODIPY-GDP exchange, fluorescence; activity, negative = inhibition: at 115 µM (top of the series)
# From the text: Assay Provider (PI): Xiaodong Cheng Ph.D. The University of Texas Medical Branch, […], TX MLPCN Grant: NS066510 In multi-cellular eukaryotic organisms, the effects of cAMP are transduced by two ubiquitously-expressed intracellular cAMP receptors, the classic protein kinase A/cAMP-dependent protein kinase (PKA/cAPK) and the more recently discovered exchange protein directly activated by cAMP/cAMP-regulated guanine nucleotide exchange factor (EPAC/cAMP-GEF). Both PKA and EPAC are ubiquitously expressed in all tissues, and an increase in intracellular cAMP levels will lead to the activation of both PKA and EPAC. Therefore, careful dissections of the individual role and relative contribution of EPAC and PKA within the overall cAMP signaling in various model systems are critical for further elucidating the mechanism of cAMP signaling. To date no EPAC-specific antagonists and agonist, as well as isoform-specific agonists have been reported, and developing EPAC-specific pharmacological probes to determine the physiological functions that EPAC play in the overall cAMP-mediated signaling remains a major challenge within the research field. Furthermore, identified regulators of EPAC may lead to new mechanism-based therapeutic strategies specifically targeting the EPAC / cAMP-signaling components as EPAC has been implicated to play important roles in major human pathological conditions such as diabetes, heart disease, and cancer. This qHTS will be used to screen the Molecular Libraries Small Molecule Repository (MLSMR) as a concentration-titration series using the NCGC unique quantitative screening (qHTS) platform to find activators for EPAC1. In addition, this assay will also be used as a counterscreen for the EPAC2 qHTS. This fluorescent based assay is developed and validated for EPAC1 that measures exchange using EPAC effector Rap1 complex with BODIPY-GDP, a GDP analog with a tethered fluorophores. Activators are identified by monitoring the change in fluorescence signal as the exchanged free BODIPY-GDP has a reduced fluorescence compared to Rap1-bound BODIPY-GDP. Increase in signal (activation) is the desired outcome for the EPAC1 agonist while no activity in this assay is desired for the EPAC2 agonist counterscreen. Reference: [1] de Rooij, J., Zwartkruis, F. J., Verheijen, M. H., Cool, R. H., Nijman, S. M., Wittinghofer, A., and Bos, J.L. (1998) Nature 396, 474-477. Kawasaki, H., Springett, G. M., Mochizuki, N., Toki, S., Nakaya, M., Matsuda, M., Housman, D. E., and Graybiel, A. M. (1998) Science 282, 2275-2279.
# Briefly, three uL of reagents (100 nM EPAC1, 250 nM RAP1B-BODIPY-GDP, 50 uM GDP) were dispensed into a 1536-well Greiner black solid-bottom medium binding assay plate. Controls and test compounds (23 nL) were transferred to the plate via a Kalypsys pin tool equipped with a 1536-pin array. The plates were centrifuged at 1,000 rpm for 15 seconds followed by 5 minute incubation at room temperature. The assay plates were read at 5 minute intervals for 30 minutes in the ViewLux plate reader using 480nm excitation and 540nm emission filters. The results were normalized to the […] positive control ATA and DMSO.
# Potency means the concentration at half of the fitted maximal effect.
SMILES,"activity, negative = inhibition",Potency
O=c1c(/C=C(\O)c2ccccc2)nc2ccccc2n1-c1ccccc1,44.5%,–
Cc1cccc2c1NC(=O)C2(O)N1CCCC(C)C1 (stereo not given),-20.5%,–
CCCCc1c(C)nc2ccccc2c1SCCC#N,-23%,–
COc1ccc(/C(O)=C/c2nc3ccccc3n(-c3ccccc3)c2=O)cc1,99%,–
O=C(CN1C(=O)c2ccccc2C1=O)Nc1cc([N+](=O)[O-])ccc1O,-21.4%,–
COc1ccc(S(=O)(=O)N2CCCC2)c(Cl)c1Cl,-9.52%,–
Cc1cc2nc3c(=O)n(C4CCCCC4)c(=O)[nH]c3nc2cc1N,70.2%,–
C=CCN(CC=C)Cc1cc(=O)oc2cc(C)cc(C)c12,-0.588%,–
Cc1ccc(Cc2cnc(N3C(=N)SC(c4ccccc4)C3=O)s2)cc1 (stereo not given),-20.3%,–
COC(=O)c1ccccc1C(=O)c1c(C)cc(C)cc1C,-17.4%,–
Cc1oc2c(c1C(=O)c1ccccc1)C(=O)C(=O)c1ccccc1-2,–,42.6 µM (active)
Cn1c(/C(C#N)=C/c2ccc(-c3ccc(S(N)(=O)=O)cc3)o2)nc2ccccc21,37%,–
CCN1C(=O)N(S(=O)(=O)C(F)(F)F)[C@@H](c2ccccc2)C(C(=O)OC)=C1C,-29.8%,–
COC(=O)C1=CN(Cc2cccs2)C=C(C(=O)OC)C1c1cccc(Cl)c1,-17.8%,–
COc1ccccc1C(=O)Nc1ccccc1C(=O)N1C(C)CCCC1C (stereo not given),-3.62%,–
O=S(=O)(c1ccc(Cl)cc1Br)N1CCCCC1,-19.5%,–
COc1ccc(C2=CC3=C(Br)C(=O)C(C)(OC(=O)c4cccs4)C(=O)C3=CO2)cc1 (stereo not given),–,16.9 µM (active)
Cc1ccc(NC(=O)Cn2nnc(-c3nc(-c4ccncc4)no3)c2N)c(C)c1,-18%,–
Cn1c(=O)c2c(nc(NCCc3ccccc3)n2CC(=O)NCCc2ccccc2)n(C)c1=O,-21.1%,–
COc1cc(OC)c(-c2cc(C(=O)O)ccc2OC)c(OC)c1,-23.1%,–

SMILES,"activity, negative = inhibition",Potency
CCOc1ccc(/C=C2\SC(=S)N(NS(=O)(=O)c3ccc(C)cc3)C2=O)cc1OC,–,56.2 µM (active)
CC(Oc1ccc(Br)cc1)C(=O)NCC(c1cccs1)N1CCOCC1 (stereo not given),-23.7%,–
COc1ccc(C2CC(=O)Oc3cc(C)c(Cl)cc32)cc1 (stereo not given),-14.8%,–
Cc1cc(=O)oc2ccc(OC(=O)CN3C(=O)c4cccc([N+](=O)[O-])c4C3=O)cc12,-18.4%,–
Cc1cc(-c2ccc(F)cc2)n2ncc(-c3ccccc3)c2n1,-16.7%,–
Cc1ccc2oc(=O)n(Cc3ccc(OC(C)C)cc3)c2c1,-16.3%,–
CC(C)(C)CNC(=O)c1cccc2c1C(=O)c1ccc(-c3cc4ccccc4o3)cc1S2(=O)=O,-3.33%,–
COc1cc(N)ccc1-c1cc2ccccc2oc1=O,-14.4%,–
O=C1c2cccc3c(O)ccc(c23)C(=O)N1c1ccc(Cl)cc1,68.7%,–
C[C@@H]1CN([C@@H](C)CO)C(=O)Cc2cc(NC(=O)C3CCCCC3)ccc2O[C@H]1CN(C)S(=O)(=O)c1ccccc1,-39.5%,–
C=CCn1c(SCC(=O)NC(N)=O)nnc1-c1cc2c(s1)CCC(CC)C2 (stereo not given),-29.2%,–
CCCCCCn1c(=O)[nH]c2nc3cc(N)c(C)cc3nc2c1=O,30%,–
Cc1nn(-c2c(Cl)cc(Cl)cc2Cl)c(=O)c2ccccc12,-23.4%,–
Cc1cc2ccccn2c1C(=O)c1ccc(Cl)c([N+](=O)[O-])c1,-11.6%,–
C=Cc1ccc(CC2(C)C(=O)Nc3ccc(-c4cccnc4)cc32)cc1 (stereo not given),-19.5%,–
O=c1oc2ccc(Cl)cc2nc1/C=C(\O)c1cccs1,3.42%,–
COc1ccc([C@@H]2[C@@H]3C(=O)N(C(C)(C)C)C(=O)[C@@H]3[C@]3(Cc4ccccc4)C(=O)N(c4cccc(Br)c4)C(=O)N23)cc1,-17.8%,–
COc1ccc(-c2cc(=O)oc3c(O)c(O)ccc23)cc1,–,8.49 µM (active)
COc1cccc(Nc2nnc(-c3cc4ccc(O)cc4oc3=O)s2)c1,-29.5%,–
C=C1CCC(O)C/C1=C\C=C1/CCCC2(C)C1CCC2C(C)/C=C/C(C)C(C)C (stereo not given),-11.5%,–
